# Screening data (PubChem)
# STAT1 act: STAT1 signaling activators, primary screen, cell-based, HTS, luciferase reporter; activation (% of control), % at 5.5 µM; NIH 3T3 STAT1-luciferase reporter, IFN-gamma, luminescence; 100% = IFN-gamma alone, no compound; AID 932, 2007; 2.6% of 200,000 active;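 active = activation above the screen-wide mean activation plus 3 SD, cut at about 130% in these data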;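 note: raw ratio to IFN-gamma control signal so 100% means no change and 0% no light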
# Hsp70 activator: Hsp70 transcriptional activators, primary screen, cell-based, HeLa, Hsp70 promoter luciferase, luminescence, 10 µM; 0.04% of 200,000 active; activation, % at 10 µM; HeLa Hsp70 promoter luciferase reporter; scaled: vehicle 0, proteasome-inhibitor control 100%;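 active = activation above the mean across all tested compounds plus 3 SD, cutoff set per campaign, cut at about 5.5% in these data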;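 note: 100% = MG132 at 30 µM as the positive control and 0% = DMSO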
# NF-kB expr up: activators of NF-kB expression in neurons, primary screen, cell-based, HTS; 1.6% of 190,000 active; human neuronal cells, NF-kB reporter expression; hits give high values; fold change at 12.5 µM; in the data active = fold change above about 3.3
# APP 5'UTR act: activators of APP 5'UTR luciferase reporter, primary screen, SH-SY5Y cells; AID 1276, 2008; activation, % at 2 µM; 1% of 190,000 active; SH-SY5Y APP 5'UTR luciferase reporter, luminescence; zero percent = DMSO vehicle wells;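 active = activation above a set limit, based on mean plus 3 SD of controls, cut at about 140% in these data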
# APP 5UTR inh: inhibitors of APP translation via 5'UTR reporter, primary screen, APP 5'UTR luciferase, SH-SY5Y cells. SH-SY5Y APP 5'UTR-luciferase reporter, luminescence. inhibition, % at 2 µM. 0.82% of 190,000 active. AID 1285, 2008;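 active = inhibition above a set limit, derived from the sample mean plus 3 SD, cut at about 45% in these data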
# Wee1 degr inh: Wee1 degradation inhibitors, primary screen, cell-based, HeLa, Wee1K328M-luciferase, luminescence; AID 1321, 2008; HeLa Luc-Wee1K328M stability; 100% = proteasome inhibitor MG132 effect; reporter increase, % at 5 µM; Wee1-like protein kinase (Homo sapiens), P30291; 1.2% of 220,000 active;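 active = activation above the mean of all tested compounds plus 3 SD, set per screening run, cut at about 8.8% in these data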;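 note: cells exposed to compound for 20 h before luminescence read; 0% = DMSO alone and 100% = MG132 at 30 µM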
# Target sequence (P30291 whole entry K328M): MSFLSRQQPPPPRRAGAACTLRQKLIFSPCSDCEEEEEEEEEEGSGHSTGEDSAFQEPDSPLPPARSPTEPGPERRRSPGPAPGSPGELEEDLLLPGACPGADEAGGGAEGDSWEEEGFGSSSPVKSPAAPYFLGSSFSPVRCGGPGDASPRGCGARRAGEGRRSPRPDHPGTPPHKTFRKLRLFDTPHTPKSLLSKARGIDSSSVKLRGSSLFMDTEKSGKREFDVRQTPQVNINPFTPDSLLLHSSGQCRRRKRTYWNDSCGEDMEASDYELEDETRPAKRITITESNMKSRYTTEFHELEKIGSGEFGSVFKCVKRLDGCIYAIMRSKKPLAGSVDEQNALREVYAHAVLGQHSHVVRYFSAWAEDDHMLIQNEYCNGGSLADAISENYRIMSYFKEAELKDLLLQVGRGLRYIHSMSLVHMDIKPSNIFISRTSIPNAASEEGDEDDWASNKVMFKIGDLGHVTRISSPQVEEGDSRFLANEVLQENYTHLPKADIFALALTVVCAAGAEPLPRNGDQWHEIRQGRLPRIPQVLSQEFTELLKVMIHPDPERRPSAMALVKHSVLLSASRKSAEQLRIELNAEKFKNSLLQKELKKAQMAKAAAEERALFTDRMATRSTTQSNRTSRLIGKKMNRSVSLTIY
# An asterisk follows results filed as active; . = no result shown. In the library only some 4.8% were active in any assay of this set; here they are far more common.
SMILES,STAT1 act,Hsp70 activator,NF-kB expr up,APP 5'UTR act,APP 5UTR inh,Wee1 degr inh
O=c1[nH]c2ccccc2nc1/C=C/c1ccc(Cl)cc1,133*,0,1.4,167*,-167,-4
Cc1ccc(SCC(=O)Nc2ccc(N3CCN(c4ccccc4)CC3)c(F)c2)cc1,103,0,1.1,6,-6,1
COc1cc(/C=N/NC(=O)CCn2nnc3ccccc32)ccc1O,101,0,1,-13,13,4
CCOC(=O)CNC(=O)CSc1nnc(NC(=O)c2ccccc2Cl)s1,110,0,1.5,18,-18,4
C/C=C/C(=O)OCC(=O)Nc1cccc(S(=O)(=O)NC2=NCCCCC2)c1,102,0,1.2,7,-7,-2
CCCC(=O)Nc1ccc(-c2nc3cc(C)ccc3o2)cc1,136*,0,5.1*,190*,-190,0
Cc1occc1C(=O)N=Nc1c(O)n(C)c2ccccc12,149*,0,3,112,-112,5
Cc1cc(N)n2ncc(-c3ccccc3)c2n1,150*,0,3.1,86,-86,4
CC(=O)NNc1[nH]c2c(c(=O)c1[N+](=O)[O-])c(=O)n(C)c(=O)n2C,90,-1,0.93,-8,8,-3
Cc1ccc(C(=O)O/N=C(\N)c2nonc2N)cc1,134*,-1,1,13,-13,-2
Cc1nc2cc(NC(=O)NCCC3=CCCCC3)ccc2o1,132*,0,1.9,70,-70,2
CC(C)Oc1cccc(C(=O)NC2=NCCS2)c1,132*,0,2.1,86,-86,8
Cc1cccc(OC(=O)c2ccc3nccnc3c2)c1,108,0,0.89,11,-11,0
COC(=O)c1ccccc1S(=O)(=O)C(C)(C)C,101,0,1.3,-7,7,-1
c1ccc(-c2nc(-c3ccncc3)no2)cc1,138*,0,2.2,103,-103,-1
N/C(=N\OC(=O)c1ccc(F)cc1)c1nonc1N,121,0,1.9,6,-6,1
CC(C)(C)c1ccc(/C=C/C(=O)NC2=NCCS2)cc1,98,0,1.9,184*,-184,1
COc1ccc(N2CCN(C(=S)NCCc3ccccc3)CC2)cc1,96,0,.,-13,13,9.4*
CCCn1cnc2cc(NC(=O)c3cccs3)ccc21,138*,0,.,97,-96,2
CN(C)/C=N/c1cnc(C(=O)c2ccc(Cl)cc2)n1C,146*,0,3.8*,19,-19,5
COC(=O)c1ccc(-c2ccc(F)cc2)nc1C,132*,0,1.3,128,-128,1
CN(CC(=O)Nc1cccc2c1CCCC2)S(=O)(=O)c1ccccc1,81,0,0.97,9,-9,3
Cc1nc2ccc(NC(=S)N3CCN(c4ccccn4)CC3)cc2nc1C,99,0,1.1,11,-11,9.0*
Cc1cccn2c(=O)c3cc(C#N)c(=NC(=O)c4cccs4)n(CC(C)C)c3nc12,.,.,.,.,.,0
COc1ccc(NC(=O)CO/N=C2/CCCc3nonc32)c(OC)c1,92,0,1.2,-4,4,3
SMILES,STAT1 act,Hsp70 activator,NF-kB expr up,APP 5'UTR act,APP 5UTR inh,Wee1 degr inh
N/C(=N\OC(=O)Cc1ccccc1)c1ccc([N+](=O)[O-])cc1,109,0,1.5,-7,7,-2
CC(C)(C)c1ccc(C(=O)Nc2cnccn2)cc1,116,0,6.4*,173*,-173,0
CC1C(Br)C(=O)NC(=O)N1Cc1ccccc1 (centres undefined),97,0,1,4,-4,-1
O=C(CSC1=NCCN1)Nc1cccc([N+](=O)[O-])c1,133*,0,0.82,2,-2,-1
COc1cccc(C(=O)O/N=C(\N)c2ccc([N+](=O)[O-])cc2)c1OC,132*,0,2.7,.,.,1
O=C(O)c1cccc(N/N=C/c2cn(-c3ccccc3)nc2-c2cccs2)c1,126,0,1.2,86,-86,1
CC(C)(C)c1ccc(-c2cc(N)n[nH]2)cc1,84,-1,0.58,-61,61*,2
O=C1c2cccc3c(N4CCCCC4)ccc(c23)C(=O)N1CCO,131*,0,1.6,59,-59,1
CC(=O)NC(=S)Nc1ccccc1F,108,0,1.2,13,-13,-3
CCOc1ccc2[nH]c3c(N4CCN(c5ccccn5)CC4)ncnc3c2c1,90,0,0.3,-6,6,-2
c1ccc(OCCOc2ncnc3sccc23)cc1,131*,0,2.7,67,-67,3
CC(=O)Nc1ccc(S(=O)(=O)NNC(=O)COc2ccc(C(C)(C)C)cc2)cc1,97,0,1.1,-14,14,-2
CCOc1cccc(CN2CCN(Cc3ccc(C)o3)C(CCO)C2)c1O (centres undefined),98,1,1,15,-15,9.3*
CCN(CC)CCCNC(=O)c1cn(CCOC)c(=O)c2c1c1ccccc1n2C,104,0,1.1,7,-7,4
C[C@H]1CC[C@@]2(O[C@H](CCO)C[C@@H](O)[C@@H]2O)O1,100,0,1.3,-8,8,9.4*
CCOc1ccc2nc(NC(=O)C3CCCO3)sc2c1 (centres undefined),140*,0,4.7*,158*,-158,9
O=C(Nc1ccc(C(=O)Oc2ccccc2)c(O)c1)c1ccccc1,120,0,1.3,33,-32,-2
CCCC(=O)Nc1nc2ccc(NC(=O)c3ccccc3F)cc2s1,106,0,0.84,-76,76*,7
Cc1cc(C(=O)CN2C(=O)NC3(CCCCC3)C2=O)c(C)n1C,114,0,1.1,19,-19,0
O=C(COc1ccccc1C(=O)Nc1ccccc1)c1ccc(Br)cc1,106,0,1.2,9,-9,4
COc1ccc(C(=O)O)c(OC)n1,.,.,.,.,.,-4
Cc1ccc2c(COC(=O)CNC(=O)c3ccccc3)cc(=O)oc2c1,106,0,1.1,19,-19,-3
Cc1cccc(NC(=O)CCSc2nnc(Cc3ccccc3)o2)c1,98,0,1.1,-3,3,-1
CC(=O)NC1=NN(C(C)=O)C(c2cccc([N+](=O)[O-])c2)S1 (centres undefined),101,0,0.94,-21,21,-1
C/C(=N\N=C\c1ccccc1F)c1nnn(-c2nonc2N)c1C,142*,0,2,20,-20,7
CS(=O)(=O)N1N=C(c2ccc(Br)cc2)CC1c1cccs1 (centres undefined),114,0,2,8,-8,4
